The source of these data is PubChem BioAssay (EPA / NIEHS).

Several values for one entry are separate records, joined by “and”; a condition that tells them apart may be missing. Equal entries are not always repeated. Results filed as inconclusive are left out. Where a structure was tested more than once in an assay, its records may differ in their call. Activity calls are given as the source filed them. How the source made its calls, unless noted: active means hit-call score of the fitted dose curve at least 0.9, where 1 is the maximum; inconclusive means response in the unintended direction; inactive means score below 0.9.

In assay [1] the target is Cellular tumor antigen p53 (Homo sapiens) (UniProt P04637). As to the kind of experiment: TOX21_p53_BLA_p2_ratio: Tox21 HCT-116 p53 Agonism Beta-lactamase Assay, Ratio, Phase 2 (AID 2283592). The procedure, abridged:
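HCT116 p53-bla; 4000 cells/well; 5 h pre-incubation; cpd in DMSO, 217-fold dilution; 16 h 37C/5% CO2; CCF4-AM 2 h RT; Ex 405, Em 460/530 ratio; DMSO = baseline; positive fitting direction.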

Assay [2] in a line: TOX21_p53_BLA_p3_viability: Viability Assessment in the Tox21 HCT-116 p53 Agonism Beta-lactamase Assay, Phase 3 (AID 2283593).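 Further: cells exposed to compound for 16 h before reading.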 The gist of the method:
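HCT-116 cells (4000/well) rested 5 h at 37C, then got DMSO compounds by pin tool (217-fold dilution) for 16 h at 37C, 5% CO2. After the bla read, CellTiter-Glo was added and luminescence read at 30 min, room temperature.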

Assay [3] in a line: TOX21_p53_BLA_p4_viability: Viability Assessment in the Tox21 HCT-116 p53 Agonism Beta-lactamase Assay, Phase 4 (AID 2283597).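 Further: hits lower the luminescence signal meaning cytotoxicity.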 The gist of the method:
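Cells plated, 5 h pre-incubation; DMSO compounds pinned (217-fold dilution); 16 h, 37C/5% CO2; CCF4-AM 2 h RT; CellTiter-Glo 30 min RT; luminescence read.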

The target of assay [4] is Cellular tumor antigen p53 (Homo sapiens) (UniProt P04637). The experiment in a line: TOX21_p53_BLA_p5_ratio: Tox21 HCT-116 p53 Agonism Beta-lactamase Assay, Ratio, Phase 5 (AID 2283599). The gist of the method:
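HCT-116 cells carrying a p53-inducible beta-lactamase reporter were seeded at 4000 cells/well and dosed after 5 h with compound in DMSO (217-fold dilution). After 16 h at 37C, CCF4-AM substrate was added for 2 h, and the 460/530 nm emission ratio was scored as gain-of-signal versus DMSO.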

Assay [5] has the same target. As to the kind of experiment: TOX21_p53_BLA_p4_ratio: Tox21 HCT-116 p53 Agonism Beta-lactamase Assay, Ratio, Phase 4 (AID 2283601). The gist of the method:
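HCT116 cells carrying an inducible beta-lactamase reporter were plated at 4000 cells/well, rested 5 h, then exposed to compounds in DMSO (217-fold dilution) for 16 h at 37C. CCF4-AM substrate was loaded 2 h at room temperature; 460/530 nm emission ratio scored gain-of-signal versus DMSO.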

Assay [6] in a line: TOX21_p53_BLA_p5_viability: Viability Assessment in the Tox21 HCT-116 p53 Agonism Beta-lactamase Assay, Phase 5 (AID 2283600). The procedure, abridged: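 4000 cells/well; 5 h pre-incubation; DMSO compounds pin-transferred, 217-fold dilution; 16 h, 37C/5% CO2; CCF4-AM 2 h RT; CellTiter-Glo 30 min RT; luminescence.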
The nature of assay [7]: CCTE_Harrill_HTTr_Viability_MCF7: CCTE's 6-hour Cell Viability Assessment for the High-Throughput Transcriptomics (HTTr) Platform, in MCF-7 cells cultured in DMEM + 10% fetal bovine serum, Harrill Lab (AID 2284010; active means hit-call score of the fitted dose curve at least 0.9, where 1 is the maximum; inactive means score below 0.9). The procedure, abridged: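 Membrane integrity was scored by high-content imaging of propidium iodide dye exclusion after a 6 h exposure across an eight-point dilution series. Data were fitted bidirectionally relative to DMSO as negative control and baseline.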

Assay [8] in a line: CCTE_Harrill_HTTr_Apoptosis_MCF7: CCTE's 6-hour Apoptosis Assessment for the High-Throughput Transcriptomics (HTTr) Platform, in MCF-7 cells cultured in DMEM + 10% fetal bovine serum, Harrill Lab (AID 2284011; active means hit-call score of the fitted dose curve at least 0.9, where 1 is the maximum; inactive means score below 0.9). The procedure, abridged: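 MCF-7 (DMEM + 10% FBS), 384-well; 8-pt dilution series, 6 h chemical exposure; caspase-3/7 activation via CellEvent Caspase 3/7 Green, HCI; bidirectional fit vs DMSO.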

Assay [9] can be described thus: CCTE_Harrill_HTTr_CellCount_MCF7: CCTE's Cell Proliferation Assessment for the High-Throughput Transcriptomics (HTTr) Platform, Harrill Lab (AID 2284012).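 Further: cells exposed to compound for six hours; intended direction is loss of nuclei count meaning fewer cells.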 The gist of the method:
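MCF-7 cells were exposed for 6 h to an eight-point dilution series; Hoechst-labeled nuclei were counted by high content imaging. Curves were fitted bidirectionally against DMSO as negative control and baseline, with signal loss indicating reduced cell count.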

Assay [10] addresses PGR (gene 5241) (UniProt P06401). The experiment in a line: TOX21_PR_BLA_Followup_Antagonist_ratio: Tox21 HEK293 Progesterone Receptor (PR) Antagonism Beta-lactamase Follow-Up Assay, Ratio (AID 2283934). The procedure, abridged:
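PR-UAS-bla HEK293T cells in medium with 2% charcoal-stripped FBS were treated with compounds plus 1 nM (final) promegestone (R5020) for 16 hr at 37C. LiveBLAzer B/G FRET substrate was then added for 2 h at room temperature; signal is cleaved/uncleaved substrate ratio versus DMSO.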

Assay [11] in a line: TOX21_PR_BLA_Followup_Agonist_viability: Viability Assessment in the Tox21 HEK293 Progesterone Receptor (PR) Agonism Beta-lactamase Follow-Up Assay (AID 2283935).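 Further: signal loss means lower viability so actives are cytotoxic.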 The procedure, abridged: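 PR-UAS-bla HEK293T cells in 2% charcoal-stripped FBS medium, compound added after 6 hr plating, 16 hr at 37C/5% CO2. After bla FRET read, CellTiter-Glo added; luminescence read after 30 min at room temperature; signal loss marks cytotoxicity.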

The target of assay [12] is PGR (gene 5241) (UniProt P06401). The experiment in a line: TOX21_PR_LUC_Followup_Agonist: Tox21 HEK293 Progesterone Receptor (PR) Agonism Luciferase Follow-Up Assay (AID 2283937; active means hit-call score of the fitted dose curve at least 0.9, where 1 is the maximum; inactive means score below 0.9). The procedure, abridged:
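HEK293-PR-A-luc cells, pre-cultured 5 days in medium with 10% charcoal-stripped FBS, were seeded at 3,000 cells/well, rested 5 h at 37C, then exposed to compounds 16 h at 37C; luciferase read by ONE-Glo luminescence after 30 min.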

For assay [13] the target is unchanged. As to the kind of experiment: TOX21_PR_LUC_Followup_Antagonist: Tox21 HEK293 Progesterone Receptor (PR) Antagonism Luciferase Follow-Up Assay (AID 2283938).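 Further: curve fitted upward as signal gain over DMSO baseline despite antagonist label.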 The gist of the method:
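Cells are grown 5 days in charcoal-stripped-FBS assay medium, plated, left 5 h, then dosed with compound and incubated 16 h. ONE-Glo reagent is added and luminescence read after 30 min.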

Assay [14] is described as follows: TOX21_PR_LUC_Followup_Antagonist_viability: Viability Assessment in the Tox21 HEK293 Progesterone Receptor (PR) Antagonism Luciferase Follow-Up Assay (AID 2283940). The gist of the method:
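HEK293-PR-A-luc cells, precultured 5 days in assay medium with 10% charcoal-stripped FBS, were seeded at 3,000 cells/well, treated with compounds in DMSO for 16 h at 37C, and viability was read as cellular ATP by CellTiter-Glo luminescence.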

Assay [15] can be described thus: TOX21_PR_LUC_Followup_Agonist_viability: Viability Assessment in the Tox21 HEK293 Progesterone Receptor (PR) Agonism Luciferase Follow-Up Assay (AID 2283941).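 Further: loss of signal means cytotoxicity so actives lower viability.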 The gist of the method: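 HEK293-PR-A-luc cells, pre-cultured 5 days in 10% charcoal-stripped FBS, were seeded at 3,000 cells/well, rested 5 h at 37C, then given compound in DMSO for 16 h at 37C. Cellular ATP was read by CellTiter-Glo luminescence; signal loss indicates cytotoxicity.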

In assay [16] the target is Thyroid hormone receptor alpha (Rattus norvegicus) + Thyroid hormone receptor beta (Rattus norvegicus) (UniProt P18113+P63059). The experiment in a line: TOX21_TR_LUC_GH3_Antagonist_Followup: Tox21 GH3 Thyroid Hormone Receptor Antagonism Luciferase Follow-Up Assay (AID 2283942). The gist of the method:
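Rat pituitary GH3 cells with a TRα/TRβ-driven luciferase reporter, 5 h attachment, then 15 concentrations (92 uM to 5nM final) plus 1.0 nM T3 agonist, 24 h at 37C/5% CO2. ONE-Glo luminescence; signal change fitted against DMSO baseline.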

Assay [17] addresses THRB (gene 7068) (UniProt P10828). The experiment in a line: TOX21_TRB_BLA_Antagonist_Followup_ratio: Tox21 Thyroid Hormone Receptor beta Antagonism Beta-lactamase (BLA) Follow-Up Assay, Ratio (AID 2283958). The procedure, abridged: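 GAL4-DBD/human TRβ-LBD fusion in GeneBLAzer UAS-bla HEK293T cells, 3,000 cells/well in phenol red-free DMEM with 2% charcoal-stripped FBS; compounds at 11 concentrations in triplicate, 18 h at 37C. CCF4-AM substrate 2 h, 460:530 nm ratio relative to DMSO.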

The nature of assay [18]: TOX21_TRB_BLA_Antagonist_Followup_viability: Viability Assessment in the Tox21 Thyroid Hormone Receptor beta Antagonism Beta-lactamase (BLA) Follow-Up Assay (AID 2283961). The procedure, abridged: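 TRβ-bla HEK293T (human TRβ LBD fused to GAL4 DBD), 3,000 cells/well, 2% charcoal-stripped FBS, phenol red-free medium; 18 h compound exposure, 37C; CellTiter-Glo 30 min RT; luminescence, loss-of-signal readout.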

The nature of assay [19]: TOX21_TR_RXR_BLA_Antagonist_Followup_viability: Viability Assessment in the Tox21 Thyroid Hormone Receptor beta Retinoid X Receptor alpha (RXRa) Antagonism Beta-lactamase (BLA) Follow-Up Assay (AID 2283979). The gist of the method:
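RXRa-UAS-bla HEK293T cells seeded 2,500/well in phenol red-free DMEM with 2% charcoal-stripped FBS, attached 5 h, then exposed to compounds at 11 concentrations in triplicate for 16 h at 37C/5% CO2. Viability read by CellTiter-Glo ATP luminescence; bidirectional fit versus DMSO.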

Assay [20] deals with THRA (gene 7067) (UniProt P10827). As to the kind of experiment: TOX21_TRA_COA_Antagonist_Followup_ratio: Tox21 Thyroid Hormone Receptor alpha Antagonism through Coactivator Recruitment Follow-Up Assay, Ratio (AID 2283953). The gist of the method: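 This follow-up to the GH3 luciferase screen checks specificity in a cell-free format. It measures SRC-2 coactivator peptide binding to TRα LBD by TR-FRET and scores loss of ratio signal relative to DMSO.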
Sequence of THRA (gene 7067) (P10827 whole entry, looked up, the tested form may be a part): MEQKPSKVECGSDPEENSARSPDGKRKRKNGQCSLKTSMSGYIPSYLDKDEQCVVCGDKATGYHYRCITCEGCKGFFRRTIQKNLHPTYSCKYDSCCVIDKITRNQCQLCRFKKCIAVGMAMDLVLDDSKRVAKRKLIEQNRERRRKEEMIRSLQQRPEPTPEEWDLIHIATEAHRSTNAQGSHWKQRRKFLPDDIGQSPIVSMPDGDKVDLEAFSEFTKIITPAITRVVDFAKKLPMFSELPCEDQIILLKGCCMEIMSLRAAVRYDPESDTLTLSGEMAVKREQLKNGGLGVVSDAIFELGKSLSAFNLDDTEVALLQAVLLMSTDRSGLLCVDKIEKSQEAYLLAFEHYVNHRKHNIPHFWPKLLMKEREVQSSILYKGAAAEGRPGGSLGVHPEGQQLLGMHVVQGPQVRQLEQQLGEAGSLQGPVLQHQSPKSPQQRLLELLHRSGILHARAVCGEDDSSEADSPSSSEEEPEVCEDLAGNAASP

For assay [21], the target named is THRB (gene 7068) (UniProt P10828). As to the kind of experiment: TOX21_TRB_COA_Antagonist_Followup_ratio: Tox21 Thyroid Hormone Receptor beta Antagonism through Coactivator Recruitment Follow-Up Assay, Ratio (AID 2283967). The procedure, abridged: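 Cell-free TR-FRET coactivator recruitment with GST-tagged TRβ LBD (5.0 nM) and fluorescein-labeled SRC-2 peptide (200 nM) detected by terbium anti-GST antibody (2 nM). The 520:495 nm emission ratio was normalized to DMSO (0%) and T3 (100%).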
Sequence of THRB (gene 7068) (P10828 whole entry, looked up, the tested form may be a part): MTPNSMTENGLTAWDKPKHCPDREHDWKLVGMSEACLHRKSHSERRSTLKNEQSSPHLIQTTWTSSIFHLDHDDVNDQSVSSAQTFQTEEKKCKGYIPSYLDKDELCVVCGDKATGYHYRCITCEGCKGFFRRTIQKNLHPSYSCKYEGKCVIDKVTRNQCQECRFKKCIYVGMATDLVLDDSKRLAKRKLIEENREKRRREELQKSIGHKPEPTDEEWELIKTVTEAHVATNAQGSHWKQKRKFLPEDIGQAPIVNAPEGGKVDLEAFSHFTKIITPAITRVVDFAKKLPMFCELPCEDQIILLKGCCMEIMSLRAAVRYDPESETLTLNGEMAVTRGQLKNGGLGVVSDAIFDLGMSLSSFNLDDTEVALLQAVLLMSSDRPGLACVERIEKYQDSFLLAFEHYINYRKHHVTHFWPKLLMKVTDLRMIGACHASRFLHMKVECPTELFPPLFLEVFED

Sequence of PGR (gene 5241) (P06401 whole entry, looked up): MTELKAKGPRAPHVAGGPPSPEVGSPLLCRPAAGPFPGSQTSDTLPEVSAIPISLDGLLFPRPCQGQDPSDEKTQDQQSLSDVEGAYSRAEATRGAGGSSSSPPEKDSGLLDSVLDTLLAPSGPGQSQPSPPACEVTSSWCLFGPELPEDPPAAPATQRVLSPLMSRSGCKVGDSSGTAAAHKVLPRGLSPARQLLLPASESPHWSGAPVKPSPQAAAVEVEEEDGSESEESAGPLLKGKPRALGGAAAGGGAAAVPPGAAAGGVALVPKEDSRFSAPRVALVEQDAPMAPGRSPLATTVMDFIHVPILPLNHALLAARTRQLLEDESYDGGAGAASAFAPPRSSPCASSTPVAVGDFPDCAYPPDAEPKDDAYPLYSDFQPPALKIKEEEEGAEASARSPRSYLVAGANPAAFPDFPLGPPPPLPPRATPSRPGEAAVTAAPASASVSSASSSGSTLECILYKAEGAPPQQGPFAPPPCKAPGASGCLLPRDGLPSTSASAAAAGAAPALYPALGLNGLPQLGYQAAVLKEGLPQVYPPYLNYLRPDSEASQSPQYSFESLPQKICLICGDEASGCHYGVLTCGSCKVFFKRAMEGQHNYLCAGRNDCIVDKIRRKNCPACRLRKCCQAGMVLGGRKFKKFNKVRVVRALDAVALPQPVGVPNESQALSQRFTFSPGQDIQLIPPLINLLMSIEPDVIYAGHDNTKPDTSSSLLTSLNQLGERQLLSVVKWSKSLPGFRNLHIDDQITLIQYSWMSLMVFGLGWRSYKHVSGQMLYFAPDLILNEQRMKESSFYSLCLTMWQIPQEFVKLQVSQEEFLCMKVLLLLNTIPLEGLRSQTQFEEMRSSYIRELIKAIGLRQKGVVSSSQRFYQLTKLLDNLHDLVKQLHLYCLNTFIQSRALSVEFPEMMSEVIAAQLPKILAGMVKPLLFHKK
Sequence of Cellular tumor antigen p53 (Homo sapiens) (P04637 whole entry, looked up): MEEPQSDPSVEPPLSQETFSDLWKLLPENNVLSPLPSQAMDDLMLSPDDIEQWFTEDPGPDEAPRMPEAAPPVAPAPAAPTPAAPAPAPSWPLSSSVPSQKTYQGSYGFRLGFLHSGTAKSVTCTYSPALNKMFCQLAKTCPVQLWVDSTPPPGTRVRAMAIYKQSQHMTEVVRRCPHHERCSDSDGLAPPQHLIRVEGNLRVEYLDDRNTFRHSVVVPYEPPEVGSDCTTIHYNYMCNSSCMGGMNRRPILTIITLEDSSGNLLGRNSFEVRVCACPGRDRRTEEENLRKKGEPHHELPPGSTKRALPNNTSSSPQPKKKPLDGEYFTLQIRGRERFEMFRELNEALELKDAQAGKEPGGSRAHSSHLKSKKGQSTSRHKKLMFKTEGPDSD

On to `Cc1[nH]c(=O)c(C#N)cc1-c1ccc2nccn2c1`, for which the result in assay [1], in assay [2], in assay [3], in assay [4] and in assay [5] was inactive.

For `O=C(C=Cc1ccc(O)c(O)c1)O[C@@H]1C[C@](O)(C(=O)O)C[C@@H](O)[C@H]1O`, the result in assay [1], in assay [2], in assay [3], in assay [4] and in assay [5] was inactive.

Take `CN(C(=O)c1c(O)c2ccccc2n(C)c1=O)c1ccccc1`: the outcome in [1], in [2], in [3], in assay [4], in [6] and in assay [5] was inactive.

For the compound `CCOC(=O)C(C)C(C)=O` (stereo not drawn), the outcome in assay [1], in assay [2], in assay [3], in assay [4], in assay [6] and in assay [5] was inactive.

For `NS(=O)(=O)Cc1noc2ccccc12`, the result in assay [1], in [2], in assay [3], in assay [4] and in assay [5] was inactive.

Turning to `OC(CCN1CCCCC1)(c1ccccc1)c1ccccc1`, the outcome in [1], in assay [2], in assay [4], in assay [6] and in [5] was inactive.

Take `CCc1ccccc1CC`: the result in [1], in assay [2], in assay [3], in assay [4], in assay [5] and in [7] was inactive. The result in assay [8] and in assay [9] was inactive.

Regarding `COc1ccc(NC(C)=O)cc1`, the outcome in assay [1], in [2], in [3] and in assay [6] was inactive.

Turning to `CC(=O)OCC(=O)[C@@]1(O)CC[C@H]2[C@@H]3CCC4=CC(=O)C=C[C@]4(C)[C@H]3[C@@H](O)C[C@@]21C`, the result in assay [10], in assay [11], in assay [13], in assay [14] and in assay [15] was inactive. The concentration at half-maximal activity (AC50) (as a rule, the concentration at which the activity in the assay is half-maximal) in [12] was 2.28 µM (active).

Take `Nc1ccc2cc3ccc(N)cc3nc2c1`: the AC50 in assay [16] was 13.1 µM (active); in [17] it was 32.4 µM (active) and 28.8 µM (active); in assay [18] it was 19.5 µM (active). Also, the outcome in assay [18] and in assay [19] was inactive.

For the compound `COc1cc([C@@H]2c3cc4c(cc3[C@H](O)[C@H]3COC(=O)[C@H]23)OCO4)cc(OC)c1OC`, the result in [16], in assay [20], in assay [21] and in assay [19] was inactive. Further, the AC50 in assay [17] was 27.3 nM (active).

On to `Cc1cnc(C(=O)NCCc2ccc(S(=O)(=O)NC(=O)NC3CCCCC3)cc2)cn1`, for which the result in [7], in assay [8] and in assay [9] was inactive.
